# Source: PubChem (National Center for Advancing Translational Sciences (NCATS))
# Pf Dd2 inh = blocks in vitro growth of P. falciparum Dd2. actives 4.3% (n = 120,000). P. falciparum Dd2 growth, SYBR Green, 72 h. Potency, µM (top dose mostly 28.9 µM), inactives show at the top dose activity, negative = inhibition, most hits filed as inhibitors; active = well fitted inhibition curve with a large enough effect;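 note: plate controls were DMSO vehicle for no effect and reference drug for full effect; nearly all actives have a fitted effect of over 65% in size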
#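 Readout: SYBR Green fluorescence, 485 nm excitation, 535 nm emission, after ~16 h lysis at 37C. Before that, Dd2-infected red cells (2.5% hematocrit) grew 72 h with compound, 29 uM top final concentration.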
# Starred values were filed as active, the others as inactive; i = inactive; [ ] = another dose, or the depositor's remark. The entries come from a sample that favours hits as a whole. Potency is the fitted concentration of half-maximal effect.
SMILES,Pf Dd2 inh
Cc1ccccc1CNC(=O)C1CCN(C(=O)c2ncn3c2COC(c2ccccc2)C3)CC1 (stereo not drawn),i
COc1ccc(NC(=O)CSc2nc(-c3ccccc3)cc(-c3cc(OC)c(OC)c(OC)c3)c2C#N)c(OC)c1,6.31µM*
COCC(=O)NC[C@H]1OC[C@@H](NCc2ccc(F)cc2)[C@@H]1O,14.1µM*
O=C(Nc1ccnn1C1CCN(Cc2ccc(OC3CCCC3)cc2)CC1)C1CC1,-3.9%
COc1ccccc1-n1nc(CC(N)=O)nc1-c1ocnc1C,-11.1%
O=C(COc1ccc(Cl)cc1)N1CCc2nn(CC3CC3)c(=O)n2CC1,-5.5%
CCOC(=O)C1=C(CN(CC)Cc2ccccc2)NC(=O)NC1c1ccc(Cl)cc1 (stereo not drawn),i
CCN(CC)C(=O)c1sc2c(c1C)c(=O)n(CCc1ccccc1)c(=O)n2Cc1cccc(Cl)c1,-17.8%
Cc1ccc(N2CCN(C(=O)c3cnn(-c4ccc(C)c(C)c4)c3C3CCNCC3)CC2)c(C)c1,5.62µM*
O=C(NCc1ccc2nonc2c1)[C@@]12CNC[C@@H]1CN(C1CCCC1)C2,7.94µM*
CCCN1CCN(CCCNC(=O)c2cc3c(s2)-c2c(C)cccc2OC3)CC1,i
CCOc1ccccc1NC(=O)N1CCC(N2C(=O)C3(CCCC3)C2c2ccccc2)CC1 (stereo not drawn),8.91µM*
O=C(NCc1cccnc1)[C@@H]1C[C@@H](c2ccc(F)cc2)N(CCOc2ccccc2)C1,8.91µM*
COc1ccc(-c2cc(-c3ccc4c(c3)CNC4=O)cn3cncc23)cc1,4.47µM*
COc1ccccc1CCC(=O)N1CCC2(CC1)N=C(c1cccc(Br)c1)NO2,i
COc1ccc(CN2C(=O)[C@@H]3C[C@@H](O)CN3C3(CN(Cc4cnc5ccccc5c4)C3)C2=O)cc1,7.08µM*
CS(=O)(=O)CC[C@H](NC(=O)C1=C[C@@H](NC(=O)Nc2ccc(F)cc2F)[C@@H](O)[C@H](O)C1)C(N)=O,-10.3%
CCc1cccc(C)c1Nc1c(-c2cccc(O)c2)nc2cnccn12,8.91µM*
O=S(=O)(c1cccc(F)c1)N1CCC(OC2CCN(Cc3ccccc3)CC2)CC1,2.82µM*
CCCN(CC1CCOC1)S(=O)(=O)c1ccc(C)cc1C (stereo not drawn),i[5.79 µM]
COc1cc(CN2CCC3(CCNCC3)C2)cc(OC)c1OC,-3.7%
O=C1c2[nH]nc(-c3ccc(F)cc3)c2C(c2ccccc2F)N1c1ccccc1 (stereo not drawn),-28.2%
COCc1cc(C[C@@H]2CC[C@H](O)[C@@H](CNCc3cccc(OC)c3)O2)no1,-2.7%[44.1 µM]
CC(=O)N1CCCC(c2nc(C(C)C)no2)CCNC(=O)CC1 (stereo not drawn),9.8%
Cc1noc(C)c1-c1cc(-c2ccc(CN(C)C)cc2)cn2cncc12,2.82µM*
SMILES,Pf Dd2 inh
CNC(=O)[C@@H]1CN(C(=O)Cc2ccccc2Br)C[C@H]1CO,0.8%
COc1ccc(-c2cc(N3CCC(NC(=O)c4ccc(C)cc4)C3)n[nH]2)cc1 (stereo not drawn),11.2µM*
COC(=O)[C@@H]1Cc2ncn(C)c2CN1C(=O)c1ccc(OC)cc1,14.0%[44.1 µM]
O=C(CCS(=O)(=O)c1cc2c3c(c1)CCN3C(=O)CC2)NCc1ccc(Cl)cc1,16.3%
CC1=C[C@@H](CC#N)[C@H](C(C)C)C[C@H]1CC(=O)NCc1ccc(F)cc1,i
COc1ccc(C(=O)N2[C@H]3CC[C@@H]2c2cnc(-c4ccc(F)cc4)nc2C3)cc1OC,i
COc1ccc2c(CNCc3ccc(C)o3)c(C(=O)O)n(Cc3ccccc3C)c2c1,-21.6%
CCOc1ccccc1C(=O)N1CCN(Cc2ccc(=O)n(C)c2)CC1,-20.2%
C[C@]1(O)CCN(C(=O)c2cccc(Oc3ccccc3)c2)C[C@@H]1O,8.6%
Cc1noc([C@@H]2CN(C(=O)Cn3c(=O)oc4ccccc43)C[C@H]2C(N)=O)n1,-1.8%
CS(=O)(=O)N1CCCC1C(=O)Nc1ccc(-c2cccc(F)c2)cc1 (stereo not drawn),-1.0%
Cc1cc(C(=O)N2CCC3(CC2)NCCc2c3[nH]c3ccccc23)nn1C,-1.4%
COc1cccc(NC(=O)c2cccn(Cc3ccccc3C)c2=O)c1,i
CC(C)CN1C(=O)CO[C@H](c2ccc(NS(=O)(=O)c3cccc(F)c3)cc2)[C@H]1CO,i
Cc1cc(=O)n(CC(=O)Nc2ccc3c(c2)OCO3)c(-c2ccc(F)cc2)n1,-26.0%
CC(C)c1ccc(NC(=O)N2CCN(C)C3(CCC(=O)N(C)CC3)C2)cc1 (stereo not drawn),-5.8%
CC(C)CCNC(=O)c1ccc(-c2nnc3ccc(NC(=O)C4CCC4)cn23)cc1,2.82µM*
Cc1n[nH]c(C)c1CCCNC(=O)C1CC2(CCNCC2)CN1 (stereo not drawn),9.9%
Cc1ccc(CCNC(=O)C2CC(=O)N(CCc3ccccc3)C2)cc1 (stereo not drawn),5.1%
Cc1ccc(NC(=O)Cn2c(CCC(=O)O)ccc2-c2cccs2)cc1,6.8%
CS(=O)(=O)N1CCOc2ccc(CCC(=O)NCC3CC3)cc2C1,i
CC(C)CCNC(=O)C1CCN(C(=O)N2CC3CC(C2)[C@H]2CCCC(=O)N2C3)CC1 (stereo partly drawn),-2.0%
COC(=O)c1c(NC(=O)COc2ccc(OC)cc2)sc2c1CCC(C)C2 (stereo not drawn),-0.7%
CN(Cc1ccccc1)Cc1cc(CC2(NCc3ccccc3)COC2)no1,i
Cn1cc(-c2ccccc2)cc1C(=O)O,i
SMILES,Pf Dd2 inh
CCOC(=O)Cn1c(=O)n(CC2CCCO2)c2nc(-c3ccccc3Cl)nc(C(N)=O)c21 (stereo not drawn),6.4%
COCC(=O)N[C@H]1C[C@H]2C(=O)Nc3ccc(/C=C/c4ccccc4)cc3C(=O)N2C1,-11.5%[44.1 µM]
CN1CCC(OCCCn2ccnc2-c2ccccc2C(=O)O)CC1,15.3%
CC(C)CC(=O)N1CCC(N2CC(OCC3CC3)C23CCOCC3)CC1 (stereo not drawn),-19.9%
COc1cccc(-c2n[nH]c3c2C(c2ccccn2)N(C)C3=O)c1 (stereo not drawn),5.0%
COc1ccccc1C(=O)N1CCC(CCOc2ccc(C)cc2)C1 (stereo not drawn),-8.5%
CC(C)(C)OC(=O)N1CC(Nc2ccc(Oc3ccccc3)cc2)C1,14.5%
O=C(CCCc1ccccc1)N1CC(c2noc(COc3ccccc3)n2)C1,-8.4%
Cn1cccc1C(=O)N1CCC(N2C(=O)C(O)C23CCCCC3)CC1 (stereo not drawn),3.9%
Cc1ccc(C(=O)N2CCC3(CC2)N=C(c2cccc(Br)c2)NO3)cc1,-7.6%
CCOC(=O)c1ccccc1NC(=O)CN1C(=O)CC(c2ccccc2)Sc2ccccc21 (stereo not drawn),i
COc1ccc2nc3n(c2c1)[C@@H](CNC(=O)c1ccc(F)cc1)COC3,i
COc1ccccc1CNC[C@H]1O[C@H](Cc2cc(CN3CCOCC3)on2)CC[C@@H]1O,-16.7%[44.1 µM]
